High-throughput results deposited in PubChem by several laboratories.
Keap1 Nrf2 FP = Keap1-Nrf2 (human) interaction inhibition | Q14145 | Keap1 Kelch-Nrf2 peptide fluorescence polarization, 1536-well | inhibition, % at 9.4 µM | 0.15% of 340,000 active; in the data active = inhibition above about 12%; inconclusive = no clear call, values can overlap the other calls; inactive = below about 7.3%;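 also: human Keap1 Kelch domain with fluorescein labeled Nrf2 9mer peptide probe; higher means more block of Keap1 binding to Nrf2 peptide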
LANA DNA inh = blocks KSHV LANA C-terminal domain binding to DNA; inhibition, % at 9 µM; MBP-C-LANA/FAM-LBS DNA binding, fluorescence polarization; AID 504423; 0.078% of 340,000 active;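 active = highest replicate inhibition at or above 60% at 9 µM, even if other replicates fall short; inactive = all replicates below 60% inhibition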
EBV gp42 inh = inhibitors of Epstein-Barr virus glycoprotein 42; Q1HVG2; Fluorescence polarization binding assay, mP read-out; inhibition, % (tested at 21.74 µM); 0.42% of 220,000 active; in the data active = inhibition above about 50%
Target sequence (Q1HVG2 whole entry, looked up): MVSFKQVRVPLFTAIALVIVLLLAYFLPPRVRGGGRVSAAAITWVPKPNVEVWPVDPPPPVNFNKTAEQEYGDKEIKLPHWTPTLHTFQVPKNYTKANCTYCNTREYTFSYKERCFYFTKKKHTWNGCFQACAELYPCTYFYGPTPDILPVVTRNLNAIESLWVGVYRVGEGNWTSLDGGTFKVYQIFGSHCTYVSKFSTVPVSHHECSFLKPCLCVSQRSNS
GLD-1 TGE inh = GLD-1-TGE RNA interaction inhibition (C. elegans); Q17339; purified GLD-1 + fluorescein TGE RNA, fluorescence polarization; 0.44% of 320,000 active; inhibition, % at 5.96 µM; AID 2280;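 active = percent inhibition above a per-plate cutoff, the plate mean of test compounds plus 3 SD, cut at about 30% in these data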
E coli Lon inh = E. coli protease La inhibition. inhibition, % at 7.94 µM. P0A9M0. 0.42% of 360,000 active. purified E. coli Lon protease, fluorescence polarization; in the data active = inhibition above about 13%, passing the limit was not always enough
LANA-H2B inh = blocks KSHV LANA binding to histone H2A/H2B; inhibition, % (no concentration beside the values); 0.6% of 320,000 active; cell-free LANA-H2A/H2B peptide, fluorescence polarization; Q9QR71; in the data active = inhibition mostly above about 10%, no sharp cut-off; inactive = mostly below about 6.7%
A number is an active result; n = inactive; u = inconclusive; x = no result shown; + = active, no number. Compounds with a hit are over-represented: about 1.5% of the library has one in this group of screens.

SMILES | Keap1 Nrf2 FP | LANA DNA inh | EBV gp42 inh | GLD-1 TGE inh | E coli Lon inh | LANA-H2B inh
CN(C)S(=O)(=O)c1cccc(NC(=O)CCCc2nc3ccccc3c(=O)[nH]2)c1 | n | n | x | n | n | x
COc1cc(/C=C2/C(C)=C(C#N)c3nc(N)c(C#N)c(C)c32)ccc1OCC(=O)O | n | n | n | n | x | n
COc1ccc2[nH]c3c(c2c1)CCN1C(=O)N([C@@H](C)C(=O)NCc2ccco2)C(=O)[C@]31C | n | n | x | n | n | n
O=C(COc1ccc2c3c(c(=O)oc2c1)CCCC3)NCCN1CCOCC1 | n | n | x | n | n | n
O=C(COC(=O)c1ccco1)Nc1nc2c(F)c(F)c(F)cc2s1 | n | n | x | n | n | n
COc1cc(C=C(c2nc3ccccc3s2)c2nc3ccccc3s2)ccc1O | n | n | n | n | n | n
CCCn1nc([N+](=O)[O-])c(C(C#N)c2nc3ccccc3o2)c(Cl)c1=O (stereo unspecified) | n | n | n | n | n | n
O=C(Nc1ccc(Cl)cc1)Nc1nnc(-c2ccncc2)s1 | n | n | 77.2 | n | n | n
CCCNC(=O)C1(C)CCN(C(=O)c2ccc(OC)cc2OC)C1 (stereo unspecified) | x | x | x | x | n | x
CC(C)(C)C(=O)NC(c1ccccc1)c1c(O)ccc2ccccc12 (stereo unspecified) | n | n | x | n | n | n
Oc1ccccc1/C=N/Nc1ccccc1 | n | n | n | n | n | n
COc1ccccc1Nc1ccc2c(O)cc(S(=O)(=O)O)cc2c1 | n | 119 | x | x | n | x
CCC(=O)OC1(C)C(=O)C=C2C=C(C3CC3)OC=C2C1=O (stereo unspecified) | n | n | x | 39 | n | n
O=C(CSc1nc(-c2ccc(F)cc2)nc2c1Cc1ccccc1O2)Nc1ccc(C(=O)O)cc1 | n | n | 74.3 | x | n | x
COc1ccc(C2CC3(O)NC(=O)C(C#N)(C3C)C2(C#N)C#N)cc1 (stereo unspecified) | x | x | n | n | n | n
Cc1ccnc(NS(=O)(=O)c2ccc(NS(=O)(=O)c3cc(Cl)ccc3Cl)cc2)n1 | n | n | x | n | n | 14.0
CCCC1OC23CCCCC2C(C#N)(C(=N)O3)C1(C#N)C#N (stereo unspecified) | n | n | n | 55 | n | n
CCSc1cc(N2CCCC2)nc(-c2ccccc2Cl)n1 | n | n | 60 | n | n | n
O=C(O)c1ccc2c3c(cccc13)C(=O)N(c1ccccc1)C2=O | n | n | n | n | n | n
C/C(Cl)=C/Cn1c(SCC(C)C)nc2c1c(=O)[nH]c(=O)n2C | n | n | x | n | n | n
NC(=O)c1c(NC(=O)Cn2nc(C(=O)O)c3ccccc3c2=O)sc2c1CCCC2 | n | n | 53 | n | n | n
CCOC(=O)c1ccc2ncc(C(=O)OCC)c(NCCN3CCOCC3)c2c1 | n | n | x | n | n | n
Cc1cnc(NC(=O)c2ccc(-c3nc4ccccc4s3)o2)s1 | n | n | n | n | n | 28.8
CC(Oc1ccc2c3c(c(=O)oc2c1)CCCC3)C(=O)NCCN1CCOCC1 (stereo unspecified) | n | n | x | n | n | 11
CCCC(=O)Nc1ccc(NC(=O)c2ccccc2OC)cn1 | n | n | n | n | n | n
SMILES | Keap1 Nrf2 FP | LANA DNA inh | EBV gp42 inh | GLD-1 TGE inh | E coli Lon inh | LANA-H2B inh
O=c1oc2ccccc2nc1/C=C(\O)c1ccc(Br)cc1 | n | n | 64 | n | n | n
NC(=O)c1ccsc1N | x | x | n | 119 | x | n
Cn1c(O)c(C=Nc2ccc(N3CCOCC3)cc2)c(=O)n(C)c1=S | n | n | 111.9 | x | n | x
N#C/C(=C\C1=C(N2CCOCC2)C(=C\c2ccc(Cl)cc2)/CC1)C(=O)Nc1ccccc1F | n | n | 124 | n | n | n
CC1(C(=O)NS(=O)(=O)Cc2ccccc2C(F)(F)F)CCN1C(=O)Cc1cccs1 (stereo unspecified) | x | x | x | x | n | x
Cc1cccc(-n2nnnc2SCC(=O)NCC2(N3CCOCC3)CCCCC2)c1C | n | n | x | n | n | +
CC1(C)S[C@@H]2[C@H](NC(=O)C(C(=O)O)c3ccccc3)C(=O)N2[C@H]1C(=O)O (stereo partly specified) | n | n | n | n | n | 26.8
CCOC(=O)c1oc2cc(OCC(=O)OC)ccc2c(=O)c1-c1ccc(OC)c(OC)c1 | n | n | 51 | n | n | n
COc1ccc(OC)c(C2C3CN(C(C)C)CC=C3C(C#N)=C(N)C2(C#N)C#N)c1 (stereo unspecified) | n | n | n | 52 | n | n
CCOC(=O)N1CC=C2C(C#N)=C(N)C(C#N)(C#N)[C@H](c3ccc(OCC)c(OCC)c3)[C@H]2C1 | n | n | n | n | n | n
CCn1c(Cc2ccccc2)nnc1SCC(=O)Nc1ccc(N2CCOCC2)c(Cl)c1 | n | n | n | n | n | n
Cc1c(O)c2c3c(cccc3c1O)C(=O)N(c1ccccc1)C2=O | n | n | 83.1 | 82.0 | n | n
CCCCc1ncc(CN2CCC(n3nccc3NC(=O)C(OC)c3ccccc3)CC2)[nH]1 (stereo unspecified) | n | n | x | n | n | n
C=CCn1c(O)c(N=NC(=O)CNC(=O)/C=C/c2ccco2)c2ccccc21 | n | n | 62.2 | n | n | n
CCOc1ccc(-c2cc(C(=O)Nc3cccc(C(F)(F)F)c3)[nH]n2)c(C)c1 | x | x | x | x | n | x
Cc1onc(-c2ccccc2)c1C(=O)Nc1nnc(C(C)(C)C)s1 | n | n | x | n | n | 10.4
O=[N+]([O-])c1ccc(-c2cn(-c3ccc(Cl)cc3)c(=S)[nH]2)cc1 | n | n | 54 | n | n | n
CCOC(=O)CSc1nc(N2CCOCC2)c2c(c1C#N)CC(C)(C)OC2 | n | n | x | n | n | n
O=C(Nc1ccccc1C(=O)NCCCN1CCOCC1)c1ccc(Cl)cc1 | n | n | x | n | n | 88
Cc1cc(CNC(=O)[C@H]2C[C@@H]2[C@H](NP(=O)(c2ccccc2)c2ccccc2)c2ccccc2)nn1C | x | x | n | n | x | 24
O=C(NNS(=O)(=O)c1ccc(Br)cc1)c1cccs1 | n | n | n | n | n | 17
CCCCCCCCCCCC1N=C(N)NC(CCCO)=C1C(=O)OC (stereo unspecified) | n | n | x | x | n | x
Cc1oc(-c2cccs2)nc1CN1CCN(C(C)C)C(CCO)C1 (stereo unspecified) | n | n | n | n | n | n
COc1ccc(C(=O)Nc2nccs2)cc1 | n | n | x | n | n | n
O=C(Nc1ccccc1)OCc1cc(-c2ccccc2Cl)on1 | n | n | n | n | n | 31
O=C(CCCN1C(=O)c2cccc3cccc(c23)C1=O)N1CCN(c2ccccc2)CC1 | n | n | n | n | n | 17
Cc1sc2ncnc(N3CCC(C(=O)Nc4sc5c(c4C(N)=O)CCC(C)C5)CC3)c2c1C (stereo unspecified) | n | n | x | n | n | n
COc1ccc(Cl)cc1NC(=O)C/C(C)=N/NC(=O)C(=O)NCc1ccccc1 | n | n | x | n | n | 15.3
Nc1ncnc2c1ncn2[C@@H]1O[C@H](C(=O)NCCCN2CCCC2=O)[C@@H](O)[C@H]1O | x | x | x | x | n | x
CCOC(=O)Nc1ccc(NCc2ccc(F)cc2)nc1N | n | n | x | 132.3 | n | n
